{"source": "PubChem BioAssay AID1578", "about": "(Sanford-Burnham Center for Chemical Genomics, 2009)", "note": "Screen size: about 290,000 compounds; about 3,000 (1%) were called active. The sample holds actives, similar compounds and a random draw of the others, so the mix is not that of the screen. A number with no mark means an inactive call. Cut-off read from the data, not from the text of the source: active = inhibition mostly above about 36% (no sharp cut-off); inactive = mostly below about 34%."}
{"experiment": "inhibition of NOD1-driven NF-kB reporter – cell-based, luminescence, uHTS, primary screen (AID 1578);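 note: HEK-293T reporter cells stimulated with the NOD1 agonist gamma-tri-DAP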", "conditions": "NOD1-driven NF-kB luciferase reporter cells, at 4 µM, active compounds read high"}
{"smiles": "COc1ccc(NC(=O)c2cc(-c3cc(Cl)ccc3O)n[nH]2)c(OC)c1", "inhibition": "-3.3%"}
{"smiles": "OC(COc1ccccc1)CN1CCC(Cc2ccccc2)CC1", "note": "(stereo unspecified)", "inhibition": "-20.8%"}
{"smiles": "Cc1nc2ccc(NC(=O)c3cccs3)cc2c(=O)n1Cc1ccc(Cl)cc1", "inhibition": "23%"}
{"smiles": "CCOCC(=O)Nc1c(C(=O)N2CCN(c3ncccn3)CC2)oc2ccccc12", "inhibition": "-37.9%"}
{"smiles": "Cc1ccc(NCC(=O)N/N=C/c2cc3ccccc3nc2Cl)cc1", "inhibition": "-21.8%"}
{"smiles": "O=C(COc1ccc(Cl)cc1)NCCCn1ccnc1", "inhibition": "-7.5%"}
{"smiles": "COc1ccccc1N1CCN(C2CCCN(C(=O)CCC(C)=O)C2)CC1", "note": "(stereo unspecified)", "inhibition": "-21%"}
{"smiles": "Cc1oc(-c2ccccc2Cl)nc1CSc1nc2c(c(=O)[nH]1)CCC2", "inhibition": "34%"}
{"smiles": "CCCCOCCCNc1ncnc2c1[nH]c1ccccc12", "inhibition": "65.9% (active)"}
{"smiles": "O=C(O)CC(C(=O)O)N1C(=O)/C(=C/C=C/c2ccco2)SC1=S", "note": "(stereo unspecified)", "inhibition": "-8.8%"}
{"smiles": "COc1ccc(-n2c(Cc3cccn3C)nnc2SCC(=O)Nc2ccc(C)c(Cl)c2)cc1", "inhibition": "75.8% (active)"}
{"smiles": "CC(=O)Oc1cc(OC(C)=O)c2c(=O)c(-c3ccc4c(c3)OCCCO4)c(C)oc2c1", "inhibition": "-3%"}
{"smiles": "Cc1nnc(SCC(=O)c2ccccc2F)n1Cc1ccccc1", "inhibition": "-6.1%"}
{"smiles": "CC(C)(C)c1ccc(C(=O)c2c[nH]c(C(=O)NCCCN3CCOCC3)c2)cc1", "inhibition": "-19.7%"}
{"smiles": "COc1ccc(-c2nc3c4ccccc4ccn3c2CN2CCCCC2)cc1OC", "inhibition": "-8.1%"}
{"smiles": "Cc1[nH]n(-c2ccccc2)c(=O)c1/C=N/N1C(=O)c2ccc3c4c(ccc(c24)C1=O)CC3", "inhibition": "90.8% (active)"}
{"smiles": "Cc1cccc2c(C(=O)O)c3c(nc12)CCCCC3", "inhibition": "-22.2%"}
{"smiles": "COc1cccc(CNC(=O)CCC2CCCN(C(=O)Cc3ccccc3F)C2)c1", "note": "(stereo unspecified)", "inhibition": "-26.2%"}
{"smiles": "CCCOC(=O)c1ccc(Cl)c(NC(=O)c2ccc(-c3ccccc3)cc2)c1", "inhibition": "3.5%"}
{"smiles": "CCOC(=O)C1=C(C)N(C)C(=S)NC1c1ccc(Cl)cc1Cl", "note": "(stereo unspecified)", "inhibition": "-11.6%"}
{"smiles": "O=C(c1ccc(S(=O)(=O)Cc2ccccc2F)c([N+](=O)[O-])c1)N1CCCCCC1", "inhibition": "1%"}
{"smiles": "Cc1cccc(NC(=O)C2C3CCC4C(CCC32)C4(Cl)Cl)c1", "note": "(stereo unspecified)", "inhibition": "-38.6%"}
{"smiles": "COc1ccc(NC(=O)c2ccc3c(c2)NC(=O)CS3)cc1S(=O)(=O)Nc1ccc(Br)cc1", "inhibition": "4%"}
{"smiles": "Cc1ccc(C(=O)CSc2nnc(-c3ccccc3N)n2C)cc1C", "inhibition": "-30.8%"}
{"smiles": "Cc1ccc2c(c1)c1c3n2CCN(C(=O)CCl)C3CCC1", "note": "(stereo unspecified)", "inhibition": "52.3%"}
{"smiles": "COC(=O)C1=C(CSc2nc3ccccc3s2)NC(=O)NC1c1ccc(F)cc1", "note": "(stereo unspecified)", "inhibition": "-25.4%"}
{"smiles": "CN(C)S(=O)(=O)c1ccc(Cl)c(NC(=O)COC(=O)CN2C(=O)C3CCCCC3C2=O)c1", "note": "(stereo unspecified)", "inhibition": "-45.6%"}
{"smiles": "COc1ccccc1-c1nc(-c2ccccn2)no1", "inhibition": "27.3%"}
{"smiles": "COCCN(Cc1cc2cc(C)ccc2n2nnnc12)C(=S)Nc1cccc(C)c1", "inhibition": "33.3%"}
{"smiles": "OCCN1CCN(CC(O)COC(c2ccc(F)cc2)c2ccc(F)cc2)CC1", "note": "(stereo unspecified)", "inhibition": "-11.1%"}
{"smiles": "COCCN1C(=O)c2ccccc2C(C(=O)N2CCN(c3ccccn3)CC2)C1c1ccc(F)cc1", "note": "(stereo unspecified)", "inhibition": "13.2%"}
{"smiles": "O=C(c1ccc(F)cc1)N1CCN(C2=NS(=O)(=O)c3ccccc32)CC1", "inhibition": "-41.6%"}
{"smiles": "CCOc1ccc2nc(SCC(=O)c3ccc(O)cc3O)sc2c1", "inhibition": "51.8% (active)"}
{"smiles": "O=C(CN1C(=O)COc2ccccc21)NCCN1CCOCC1", "inhibition": "-38%"}
{"smiles": "Cc1sc(NC(=O)Nc2ccccc2)c(C(N)=O)c1C", "inhibition": "-40.3%"}
{"smiles": "COc1cc(-c2noc(C)c2-c2ccc3[nH]ccc3c2)cc(OC)c1OC", "inhibition": "33.3%"}
{"smiles": "Cc1ccc(NC(=O)CN2C(=O)S/C(=C\\c3ccc(C(=O)O)cc3)C2=O)cc1", "inhibition": "-12.7%"}
{"smiles": "CN1C=C/C(=C\\c2cc[n+](C)c3ccccc23)c2ccccc21", "inhibition": "20.8%"}
{"smiles": "Cc1ccsc1/C=N/N1CCOCC1", "inhibition": "-33.4%"}
{"smiles": "Oc1ccc(N=Nc2ccc3c(c2)OCCO3)c(O)c1", "inhibition": "-2.2%"}
{"smiles": "COCCn1c(=NC(=O)/C=C/c2ccccc2)sc2cc(NC(C)=O)ccc21", "inhibition": "-16.2%"}
{"smiles": "Cc1ccc(S(=O)(=O)Cc2ccc(C(=O)N3CCN(c4cccc(C)c4C)CC3)o2)cc1", "inhibition": "27.1%"}
{"smiles": "CCOC(=O)C1=C(CC)Nc2ccccc2N=C1NC(=O)c1oc2ccccc2c1C", "inhibition": "56.6% (active)"}
{"smiles": "COc1cc(/C=C2\\CCOC2=O)cc(OC)c1OC", "inhibition": "-9.9%"}
{"smiles": "O=C(Nc1sc2c(c1C(=O)O)CCCC2)c1cccs1", "inhibition": "43.6%"}
{"smiles": "CCCNC(=O)c1onc(CSc2nc3ccccc3[nH]2)c1C(=O)NCCC", "inhibition": "11.1%"}
{"smiles": "Oc1c(Br)cc(Br)c(/C=N/n2c(-c3ccccc3)n[nH]c2=S)c1Br", "inhibition": "63.3% (active)"}
{"smiles": "CC(C)=CC(=O)Nc1c(C)cc(C)cc1Cl", "inhibition": "-18%"}
{"smiles": "Cc1cccc(N2CCN(C(=O)CCCn3c(=S)[nH]c4cc5c(cc4c3=O)OCO5)CC2)c1C", "inhibition": "2.8%"}
{"smiles": "O=C(c1ccccc1)N1CCN(Cc2ccc3c(c2)OCO3)CC1", "inhibition": "-5.8%"}
{"smiles": "CCOC(=O)/C(=N\\Nc1ccccc1)P(=O)(c1ccccc1)c1ccccc1", "inhibition": "43.4% (active)"}
{"smiles": "Cc1cccc(C)c1OCCNC(=O)c1ccc2ccccc2n1", "inhibition": "53.9%"}
{"smiles": "O=C(CCl)Nc1cccc(CP(=O)(c2ccccc2)c2ccccc2)c1", "inhibition": "106% (active)"}
{"smiles": "CCCSc1nsc(NC(=O)Nc2ccc(F)cc2F)n1", "inhibition": "43%"}
{"smiles": "COC(=O)c1sccc1NC(=O)/C=C/C(=O)O", "inhibition": "-34.3%"}
{"smiles": "OCCCCCNc1ncnc2ccccc12", "inhibition": "45.8% (active)"}
{"smiles": "COc1ccc(-c2cc(NCCc3ccncc3)n3ncnc3n2)cc1", "inhibition": "2.6%"}
{"smiles": "COc1ccc(C(=O)CSc2cc(C)nc(SCC(=O)c3ccc(C)cc3)n2)cc1", "inhibition": "63.1% (active)"}
{"smiles": "Cc1ccccc1CN1CCC(Oc2ccc(C(=O)NCc3ccccn3)cc2)CC1", "inhibition": "17%"}
{"smiles": "O=c1ccc(-c2ccccc2)n[nH]1", "inhibition": "-29%"}
{"smiles": "Cc1ccc(CNC(=O)C2CCCN(c3cnccn3)C2)cc1", "note": "(stereo unspecified)", "inhibition": "-5.5%"}
{"smiles": "CCOC(=O)c1c(C)oc2c1c(C=NC1CCS(=O)(=O)C1)c(O)c1ccccc12", "note": "(stereo unspecified)", "inhibition": "75.8% (active)"}
{"smiles": "Cc1cc(C)c2nc3nc(C)cc(C)c3c(N)c2c1", "inhibition": "-26.5%"}
{"smiles": "N#CCSc1nnc(-c2ccc3c(c2)OCO3)o1", "inhibition": "-37.8%"}
{"smiles": "COCCC(=O)N1CCC(Oc2ccc(C(=O)N3C[C@H]4CC[C@H]3C4)cc2)CC1", "inhibition": "-33%"}
{"smiles": "CN(C)CCCN(Cc1ccccc1)C(=S)NCc1ccccc1", "inhibition": "-3.5%"}
{"smiles": "Oc1ccc(N=Nc2ccc3c(c2)OCCO3)c2ncccc12", "inhibition": "106% (active)"}
{"smiles": "CN1/C(=C\\C(=S)NC(=O)c2ccccc2Cl)C(C)(C)c2ccccc21", "inhibition": "-48.3%"}
{"smiles": "O=C(CNc1ccccc1)N/N=C/c1ccc([N+](=O)[O-])o1", "inhibition": "35%"}
{"smiles": "Cc1ccc(OCC(=O)NCCN2CCOCC2)cc1C", "inhibition": "-3.4%"}
{"smiles": "CCCn1c(NCc2ccco2)nc2ccccc21", "inhibition": "-16.4%"}
{"smiles": "COc1cc(OC)cc(C(=O)Nc2cccc(NC(=O)c3ccccc3)c2)c1", "inhibition": "2.4%"}
{"smiles": "COc1ccc(OC)c(NC(=O)CNC(=O)Cn2cnc3sc(C)cc3c2=O)c1", "inhibition": "-3.5%"}
{"smiles": "COc1ccc(N=Nc2ccc(O)c3ncccc23)cc1", "inhibition": "108% (active)"}
{"smiles": "CCOC(=O)N1CCN(C(=O)c2ccc3c(c2)N(Cc2ccc(C)cc2)CCS3)CC1", "inhibition": "45.5%"}
{"smiles": "O=C(C1=C(O)C(=O)N(c2nccs2)C1c1ccccc1)c1cc2ccccc2o1", "note": "(stereo unspecified)", "inhibition": "-8.9%"}
{"smiles": "COc1ccc2nc(C)c(C(N)=O)cc2c1", "inhibition": "5.9%"}
{"smiles": "N#CCSc1n[nH]c2nc3c(c(=O)n12)C1(CCCC1)Cc1ccccc1-3", "inhibition": "16.8%"}
{"smiles": "CCS(=O)(=O)c1ccc(N=Nc2ccc(O)c3ncccc23)c(OC)c1", "inhibition": "-30%"}
{"smiles": "O=C(Cc1n[nH]c(=O)c2ccccc12)Nc1cccc(S(=O)(=O)N2CCCC2)c1", "inhibition": "0.5%"}
{"smiles": "Cc1csc(NC(=O)c2cc3c(s2)CCCC3)n1", "inhibition": "-106%"}
{"smiles": "CCCCNC(=S)N(C)/N=C/c1ccccc1F", "inhibition": "12.5%"}
{"smiles": "Cc1ccc(S(=O)(=O)CCSc2n[nH]c(=O)n2-c2ccccc2)cc1", "inhibition": "-6.8%"}
{"smiles": "CCOC(=O)N1CCN(C(=O)c2ccc(CNS(=O)(=O)c3ccc(C)cc3)cc2)CC1", "inhibition": "-13.1%"}
{"smiles": "COC(=O)c1c(C)noc1-c1ccc(Cl)cc1", "inhibition": "-8.4%"}
{"smiles": "Cc1ccc(S(=O)(=O)CNC(=O)c2ccccc2)cc1", "inhibition": "-6.8%"}
{"smiles": "COc1ccc(C(C(=O)NC2CCCCC2)N(C(=O)c2ccco2)c2ccccc2C(C)=O)cc1OC", "note": "(stereo unspecified)", "inhibition": "-17.6%"}
{"smiles": "COc1ccc(OC)c(NC(=O)NNC(=O)CCCOc2ccc(Cl)cc2C)c1", "inhibition": "-14%"}
{"smiles": "CC(C)Cn1c(N)c(C(=O)COC(=O)c2ccc(Cl)cc2)c(=O)n(C)c1=O", "inhibition": "4.6%"}
{"smiles": "Cc1cc(O)c(C(=O)/C=C/c2ccccc2)c(=O)o1", "inhibition": "0.7%"}
{"smiles": "Cc1ccc(C)c(CN2CCC(CNC(=O)Nc3cccc(Cl)c3C)CC2)c1", "inhibition": "2.1%"}
{"smiles": "CN(C)C(=O)c1ccc(NS(=O)(=O)c2ccc3c(c2)OCCO3)cc1", "inhibition": "-34.8%"}
{"smiles": "COc1ccc(OC)c2c1C(=O)C(Cl)=C(Cl)C2=O", "inhibition": "93.8% (active)"}
{"smiles": "Cc1ccc(-c2ccc(/C=C3\\C(=O)ON=C3c3ccccc3)o2)c([N+](=O)[O-])c1", "inhibition": "70.5% (active)"}
{"smiles": "O=C(Nc1ncccc1Cl)c1ccccc1F", "inhibition": "-31.4%"}
{"smiles": "COc1ccc(-c2noc(N3CCC(C(=O)NCCCN4CC(C)CC(C)C4)CC3)n2)cc1", "note": "(stereo unspecified)", "inhibition": "-3.9%"}
